Screening results as filed in PubChem BioAssay.
HSF1 activator – increases HSF-1 driven luciferase reporter signal; NIH3T3-HGL HSF-1 luciferase reporter, MG132, 8 h; 100% = twice DMSO control signal; activation, % at 9 µM; 1.7% of 300,000 active;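 active = mean replicate activation of at least 50% with a set share of replicates each reaching 50%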
HSF1 inh – HSF1 inhibition; NIH3T3-HGL HSE-luciferase, MG132-induced, luminescence 8 h; hits give low values; activity change, negative = inhibition, % at 7.5 µM (by protocol); 0.77% of 300,000 active; AID 2098;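 active = more than half of replicate wells show activity change below -50%, luminescence cut by over half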;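 also: luciferase reports HSF-1 transcriptional activity via heat shock element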
HIF activator – HIF pathway transcriptional activation. U2OS HRE-luciferase reporter, luminescence; normalized: DMSO 0%, desferrioxamine 100%. 0.32% of 300,000 active. activation, % at 7.5 µM (by protocol);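 active = mean activation of at least 10% of the iron chelator positive control signal, with at least half of replicates also reaching 10%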
ARNT TACC3 PPI – ARNT/TACC3 interaction disruption. Q9Y6A5. inhibition, % at 9.99 µM. AlphaScreen His-ARNT PAS-B/GST-TACC3 binding, luminescence; TACC3 fragment carries E629A point mutation. AID 623870. 0.66% of 390,000 active;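 active = mean inhibition of replicates at least 50% and at least half of replicates each reaching 50%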
HSP90 refold inh – blocks HSP90-mediated luciferase refolding in reticulocyte lysate; Rabbit reticulocyte lysate, luciferase refolding luminescence, 3 h; inhibition, % at 5.6 µM; 0.91% of 290,000 active; AID 1789;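 active = inhibition above the screen-wide mean plus 3 SD, computed separately per campaign, cut at about 16% in these data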;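 also: inhibitors lower the luminescence because luciferase stays unfolded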
Numbers stand for hits. Shown are actives, neighbours in structure and some others; about 3.1% of the full set was active somewhere.

What do the screens show for `COc1ccc(C(=O)c2ccccc2)c(O)c1`?
HSF1 activator: inactive; HSF1 inh: inactive; HIF activator: inactive; ARNT TACC3 PPI: inactive; HSP90 refold inh: inactive

What do the screens show for `COc1ccc(C2=Nn3c(nnc3-c3ccco3)SC2)cc1`?
HSF1 activator: inactive; HSF1 inh: inactive; HIF activator: inactive; ARNT TACC3 PPI: inactive; HSP90 refold inh: inactive

Results for COC(=O)C(c1ccccc1)C(C(=O)OC)c1ccccc1 (stereo not given) ?
HSF1 activator: inactive; HSF1 inh: inactive; HIF activator: inactive; ARNT TACC3 PPI: inactive; HSP90 refold inh: inactive

Results for CS(=O)(=O)c1sc(C#N)c2c1C(=O)CC(c1ccccc1)C2 (stereo not given) ?
HSF1 activator: 89; HSF1 inh: inactive; HIF activator: inactive; ARNT TACC3 PPI: inactive; HSP90 refold inh: inactive

What do the screens show for `CO[C@H]1CN(C)C(=O)c2cc(C#N)ccc2OC[C@H]2O[C@@H](CC[C@H]2OC)CCN(C)C(=O)[C@H]1C`?
ARNT TACC3 PPI: inactive

What do the screens show for `Nc1nnn(-c2ccccc2)c1-c1ccccc1`?
HSF1 activator: inactive; HSF1 inh: inactive; HIF activator: inactive; ARNT TACC3 PPI: inactive

What do the screens show for `CCc1ccc(NC(=O)CN(c2ccccc2)S(=O)(=O)N(C)C)cc1`?
HSF1 activator: 60.4; HSF1 inh: inactive; HIF activator: inactive; ARNT TACC3 PPI: inactive; HSP90 refold inh: inactive

Results for COCCNC(=O)[C@@H]1[C@@H](CO)[C@@H]2Cn3c(ccc(C4=CCCCC4)c3=O)[C@H]1N2C(=O)C1CCC1 ?
ARNT TACC3 PPI: inactive

What do the screens show for `CSc1cccc(NC(=O)/C=C/c2ccccc2)c1`?
HSF1 activator: 74; HSF1 inh: inactive; HIF activator: inactive; ARNT TACC3 PPI: inactive; HSP90 refold inh: inactive

How did COc1cccc(NC(=O)N2C[C@H](O)COC[C@H]3O[C@H](CC(=O)NC4CCCC4)CC[C@@H]32)c1 do in these assays?
ARNT TACC3 PPI: inactive

What do the screens show for `CC(C)(C)OC(=O)N1CCN(C(=O)Nc2ccc3c(c2)OCCO3)CC1`?
HSF1 activator: inactive; HSF1 inh: inactive; HIF activator: inactive; ARNT TACC3 PPI: inactive; HSP90 refold inh: inactive

Results for COC(=O)C[C@@H]1C[C@H]2c3cc(NC(=O)NC4CCCCC4)ccc3O[C@H]2[C@H](CO)O1 ?
ARNT TACC3 PPI: inactive

How did COc1cccc(Cn2c(=O)sc3ccccc3c2=O)c1 do in these assays?
HSF1 activator: 81; HSF1 inh: inactive; HIF activator: inactive; ARNT TACC3 PPI: inactive; HSP90 refold inh: inactive

How did C[C@@H]1CN([C@H](C)CO)S(=O)(=O)c2ccc(-c3ccncc3)cc2O[C@H]1CN(C)C(=O)c1ccc2c(c1)OCO2 do in these assays?
ARNT TACC3 PPI: inactive

What do the screens show for `O=C(O)CSc1c(-c2ccccc2)[nH]c2ccccc12`?
HSF1 activator: 70.1; HSF1 inh: inactive; HIF activator: inactive; ARNT TACC3 PPI: inactive; HSP90 refold inh: inactive

How did Cn1c(=O)c2ncn(CC(=O)N/N=C/C=C/c3ccccc3)c2n(C)c1=O do in these assays?
HSF1 activator: 60.3; HSF1 inh: inactive; HIF activator: inactive; ARNT TACC3 PPI: inactive; HSP90 refold inh: inactive

What do the screens show for `COc1cc(/C=N/N2CCN(C3c4ccccc4-c4ccccc43)CC2)cc(OC)c1OC`?
HSF1 activator: 103; HSF1 inh: inactive; HIF activator: inactive; ARNT TACC3 PPI: inactive; HSP90 refold inh: inactive

Results for COc1ccccc1N=Nc1nc(-c2ccccc2)c(-c2ccccc2)[nH]1 ?
HSF1 activator: inactive; HSF1 inh: inactive; HIF activator: inactive; ARNT TACC3 PPI: inactive; HSP90 refold inh: inactive

What do the screens show for `CO[C@H]1CN(C)C(=O)c2ccc(NS(=O)(=O)CC(F)(F)F)cc2OC[C@H](C)N(Cc2cccnc2)C[C@@H]1C`?
ARNT TACC3 PPI: inactive

What do the screens show for `C[C@H]1CCCCO[C@H](CN(C)C(=O)Nc2ccccc2)[C@@H](C)CN([C@@H](C)CO)C(=O)c2cc(NC(=O)Nc3ccc(F)cc3)ccc2O1`?
ARNT TACC3 PPI: inactive

What do the screens show for `CCN(CC)S(=O)(=O)c1ccc(C)c(NC(=S)Nc2cccc(S(=O)(=O)N3CCCCCC3)c2)c1`?
HSF1 activator: 56; HSF1 inh: inactive; HIF activator: inactive; ARNT TACC3 PPI: inactive; HSP90 refold inh: inactive

How did Cc1ccccc1NC(=O)CSc1nc(Nc2ccccc2)nc(N2CCOCC2)n1 do in these assays?
HSF1 activator: 74; HSF1 inh: inactive; HIF activator: inactive; ARNT TACC3 PPI: inactive; HSP90 refold inh: inactive

Results for COc1ccc(S(=O)(=O)N2CCc3cc(OC)c(OC)cc3C2)cc1 ?
HSF1 activator: inactive; HSF1 inh: inactive; HIF activator: inactive; ARNT TACC3 PPI: inactive; HSP90 refold inh: inactive

How did C[C@H](CO)N1C[C@H](C)[C@H](CN(C)S(C)(=O)=O)OCCCC[C@H](C)Oc2ccc(NC(=O)Nc3ccc(F)cc3)cc2C1=O do in these assays?
ARNT TACC3 PPI: inactive

Results for CCOC(=O)Nc1ccc(C(=O)Oc2ccccc2)c(O)c1 ?
HSF1 activator: 68; HSF1 inh: inactive; HIF activator: inactive; ARNT TACC3 PPI: inactive; HSP90 refold inh: inactive

How did O=C1CSC(=S)N1/N=C/c1ccc(O)c(O)c1O do in these assays?
HSF1 activator: inactive; HSF1 inh: inactive; HIF activator: inactive; ARNT TACC3 PPI: 98; HSP90 refold inh: inactive

What do the screens show for `COc1ccccc1-c1nnc(NC(=O)c2ccc(S(=O)(=O)N3CCOCC3)cc2)o1`?
HSF1 activator: inactive; HSF1 inh: inactive; HIF activator: inactive; ARNT TACC3 PPI: 46; HSP90 refold inh: inactive

What do the screens show for `CCCNC(=O)N1C[C@@H](O)COC[C@H]2O[C@H](CC(=O)N3CCCCC3)CC[C@@H]21`?
ARNT TACC3 PPI: inactive

How did Cc1noc(C)c1S(=O)(=O)Nc1ccc2c(c1)CC(=O)N([C@@H](C)CO)C[C@H](C)[C@@H](CN(C)S(C)(=O)=O)O2 do in these assays?
ARNT TACC3 PPI: inactive

How did COCC(=O)N/N=C\c1ccc(OC/C=C/c2ccccc2)c(OC)c1 do in these assays?
HSF1 activator: inactive; HSF1 inh: inactive; HIF activator: inactive; ARNT TACC3 PPI: inactive; HSP90 refold inh: inactive

Results for Cc1ccc(N2CC(C(=O)Nc3nnc(SCCN4CCOCC4)s3)CC2=O)cc1 (stereo not given) ?
HSF1 activator: inactive; HSF1 inh: -55; HIF activator: inactive; ARNT TACC3 PPI: inactive; HSP90 refold inh: inactive

Results for O=c1/c(=C/c2ccccc2)sc2nnc(-c3cccs3)n12 ?
HSF1 activator: 64; HSF1 inh: inactive; HIF activator: inactive; HSP90 refold inh: inactive

How did COc1cc(NC2c3ccccc3C(=O)N2Cc2ccccc2)cc(OC)c1OC (stereo not given) do in these assays?
HSF1 activator: inactive; HSF1 inh: inactive; HIF activator: inactive; ARNT TACC3 PPI: inactive; HSP90 refold inh: inactive

What do the screens show for `O=c1cc(C=NNc2ccccc2)[nH]c(=O)[nH]1`?
ARNT TACC3 PPI: inactive

What do the screens show for `O=C(C[C@@H]1C[C@H]2c3cc(NC(=O)CC4CC4)ccc3O[C@H]2[C@H](CO)O1)NCc1cccc(F)c1`?
ARNT TACC3 PPI: inactive

Results for COC(=O)/C(=C(/F)SCC(C)=O)C(F)(F)F ?
HSF1 activator: inactive; HSF1 inh: inactive; HIF activator: 91; HSP90 refold inh: inactive

What do the screens show for `CCCN1[C@@H]2c3ccc(C4=CCCC4)c(=O)n3C[C@H]1[C@H](CO)[C@H]2C(=O)NCc1ccccn1`?
ARNT TACC3 PPI: inactive

Results for Cn1cnc(CCNC(=O)C[C@@H]2CC[C@H]3[C@@H](COC[C@@H](O)CN3C(=O)Nc3ccc(F)cc3)O2)c1 ?
ARNT TACC3 PPI: inactive
